An excerpt weighted towards active compounds, which were near 1.2% of everything screened.
NCOA2 inhibitor = inhibits human steroid receptor coactivator 2; Q15596; HEK293 GAL4-SRC2 luciferase reporter, luminescence; inhibition, % at 9 µM; 370,000 tested, 0.17% active; AID 651957;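 active = inhibition above the mean inhibition of all tested compounds plus 3 SD, set per campaign, cut at about 52% in these data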;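 also: 0% = DMSO treated cells and 100% = cells given Gossypol at 36 µM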
SRC3 inh = human NCOA3 inhibition; Q9Y6Q9; HEK293 GAL4-SRC3 luciferase reporter, luminescence; inhibition, % at 3.6 µM; 360,000 tested, 0.17% active;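 active = inhibition above a per-campaign cutoff, the mean of all compounds plus 3 SD, cut at about 60% in these data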;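 also: 0% = DMSO-treated cells and 100% = gossypol-treated cells at 36 µM; higher means less SRC3-driven luciferase light from the GAL4 reporter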
Shn3 3UTR inh = Schnurri-3 reporter inhibition in Clone20 osteoblasts | 360,000 tested, 0.52% active | inhibition, % at 12.5 µM | Clone20 osteoblast Shn3 3'UTR firefly luciferase, 24 h;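 active = mean inhibition of at least 75% with every replicate also reaching 75%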;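 also: 0% = median of neutral control wells and 100% = pilot-screen positive control compound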
EBV LMP1 NFkB = inhibitors of Epstein-Barr LMP1-induced NF-kappaB reporter. LMP1-induced NF-kappaB luciferase reporter cells, luminescence. inhibition, % at 12.5 µM. 350,000 tested, 0.69% active; in the data active = inhibition above about 41%;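 also: 0% = neutral control wells and 100% = reference inhibitor control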
NCOA1 inh = inhibits human SRC1 coactivator; AID 588354; inhibition, % at 3.6 µM; 360,000 tested, 0.12% active; HEK293 GAL4-SRC1 luciferase reporter, luminescence;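 active = inhibition above the campaign mean plus 3 SD, with each screening campaign given its own cutoff, cut at about 60% in these data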;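 also: 0% = DMSO treated cells and 100% = gossypol at 36 µM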
LRH-1 inv ag = inverse agonists of human LRH-1 (NR5A2); O00482; HEK293T StAR-luciferase reporter, LRH-1 transfected, 24 h; inhibition, % at 3.6 µM; 360,000 tested, 0.13% active; AID 602396;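 active = inhibition above the mean inhibition of all tested compounds plus 3 SD, cut at about 73% in these data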;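 also: 0% = DMSO wells and 100% = reporter-only cells lacking LRH-1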
The depositor's hits bear a star; / = no result given.

SMILES	NCOA2 inhibitor	SRC3 inh	Shn3 3UTR inh	EBV LMP1 NFkB	NCOA1 inh	LRH-1 inv ag
O=C(C(=O)N1CCC(CNS(=O)(=O)c2cccc(C(F)(F)F)c2)CC1)c1cc2ccccc2o1	28	/	/	/	/	/
COC(=O)c1cc2c(c3c4ccccc4n(S(=O)(=O)c4ccc(OC)cc4)c13)C(=O)N(Cc1ccc(N(C)C)cc1)C2	7	/	/	/	/	/
CCN(CC)CC(C)(C)C(=O)/C=C/c1ccc(/C=C/C(=O)C(C)(C)CN(CC)CC)cc1	74*	27	98*	91*	54	91*
CCC(=O)Nc1cc2nn(-c3ccc(C)cc3)nc2cc1C	6	34	50	63*	44	18
COc1cc2c(oc(=O)c3cc(C)cc(OC)c32)c2c(C3OC(C)C(O)C(C)(O)C3O)ccc(O)c12 (stereo unspecified)	-154	31	9	78*	54	61
CCCCCCCCSc1nnc(/N=C/N(C)C)s1	1	10	-3	10	-6	1
C[C@@H]1ON(C)[C@H]2C[C@H]3c4cc(N5CCN(C)CC5)ccc4CCN3C[C@@H]12	6	/	/	/	/	/
CCOC(=O)C1(C(=O)OCC)N=C(c2ccccc2)C=C1c1ccccc1	-7	/	/	/	/	/
O=C(N[C@H](C(=O)N1CCC[C@H]1C(=O)NCCc1ccccc1Cl)c1ccccc1)c1cccs1	-10	/	/	/	/	/
CCOC(=O)c1cn(CC(=O)Nc2cccc(Cl)c2C)nn1	-11	-4	95*	-2	-6	16
O=C(CCl)N(O)c1ccc(C=Cc2ccccc2)cc1	-14	-71	6	53*	-114	-16
C[C@H]1CN(S(=O)(=O)C(C)(C)C)[C@@H](CCO)/C1=C\c1ccccc1	1	/	/	/	/	/
Nc1nc(N)c2cc(S(=O)(=O)c3ccc4ccccc4c3)ccc2n1	29	-4	85*	1	12	10
Cc1cccc(-n2ncc3c(N(CCO)CCO)ncnc32)c1	-29	-63	0	-20	-55	-31
CCN(CC)C(=O)C1CCCN(c2ccccc2[N+](=O)[O-])C1 (stereo unspecified)	-10	8	17	-2	-10	8
COc1ccc(/C=N/Nc2nnc(C)n2N)cc1OC	-1	-4	9	60*	0	19
Oc1c(C(Nc2nc3ccccc3s2)c2ccco2)ccc2cccnc12 (stereo unspecified)	5	15	75	61*	28	11
CC[C@@]1(O)C(=O)OCc2c1cc1n(c2=O)Cc2cc3c(CN(C)C)c(O)ccc3nc2-1	45	71*	53	75*	22	86*
COc1ccc(/C=C2\CN(Cc3ccccc3)C/C(=C\c3ccc(OC)c(O)c3)C2=O)cc1O	52*	43	96*	86*	33	16
CN(Cc1ccccc1Cl)C(=O)CN1C(=O)C2(OCCCO2)c2ccccc21	-36	/	/	/	/	/
CC(C)CN1CCN(C(=O)COC(=O)c2ccc(S(C)(=O)=O)c([N+](=O)[O-])c2)CC1	-33	-23	75	/	4	6
O=C(O)c1cccc(CSc2nnc(-c3ccc(Cl)cc3)o2)c1	55*	0	21	3	-4	-2
O=C(C(Br)=Cc1ccccc1)c1ccccc1	-31	11	97*	-28	-18	5
CC(=O)C1=CCN(C)CC1	-4	/	/	/	/	/
Cc1ccc(OCCC(=O)OCC(=O)c2c(N)n(CC(C)C)c(=O)n(C)c2=O)cc1	7	-5	67	72*	-9	-4
SMILES	NCOA2 inhibitor	SRC3 inh	Shn3 3UTR inh	EBV LMP1 NFkB	NCOA1 inh	LRH-1 inv ag
CC1OC2CC(=O)OC2C2=C1C(=O)c1c(O)cccc1C2=O (stereo unspecified)	95*	96*	94*	/	91*	104*
O=C(OCc1cn(Cc2ccc(Cl)cc2)nn1)N1CCOCC1	-16	/	/	/	/	/
O=S1(=O)c2c(cccc2N2CCC[C@H]2CO)OCCCN1C1CC1	-22	/	/	/	/	/
CN(C)[C@@H]1CCN(c2cccc3c2S(=O)(=O)N(C2CC2)CCCO3)C1	-9	/	/	/	/	/
CC1(c2ccc3ccccc3c2)NC(=O)N(CC(=O)N2CCN(Cc3ccc(C#N)cc3)CC2)C1=O (stereo unspecified)	/	25	88*	30	22	57
O=c1nc(N/N=C/c2c[nH]c3ccccc23)cn[nH]1	-34	-81	-79	-6	-129	-110
Cc1cc(C=C2C(=O)c3ccccc3C2=O)c(C)n1-c1ccc(C(=O)O)cc1	-14	-6	-6	0	3	12
COC(=O)C1=C(C)N(Cc2ccccc2C(F)(F)F)C(=NCc2ccc3c(c2)OCO3)NC1c1ccccc1C(F)(F)F (stereo unspecified)	20	/	/	/	/	/
CC1=NN(c2nc(-c3ccc(C)cc3)cs2)C(=O)C1N=Nc1ccccc1O (stereo unspecified)	8	-40	92*	-2	-30	-37
Cc1ccc(Cn2cc(CN(C(C)(C)C)S(=O)(=O)c3ccc(F)cc3Br)nn2)cc1	28	/	/	/	/	/
O=C(OCc1cn(Cc2cccc(F)c2)nn1)N1CCOCC1	26	/	/	/	/	/
C#CCN1CC(N(C)CCOC(=O)c2ccc(OC)c(OC)c2)CS1(=O)=O (stereo unspecified)	-32	/	/	/	/	/
Brc1ccc(N/N=C(/N=Nc2nn[nH]n2)c2ccccc2)cc1	31	63*	70	58*	16	32
O=C(O)c1ccc(N=N/C(=N\Nc2ccc(C(=O)O)cc2)c2ccccc2)cc1	-7	-28	-22	-4	-21	-34
COc1ccc(-n2ncc3c(N(C)C4CCCCC4)ncnc32)cc1	63*	79*	64	52*	79*	79*
COc1ccc(Cn2cc(CN3[C@@H](c4ccccc4)COc4cc(Br)ccc4S3(=O)=O)nn2)cc1	-8	/	/	/	/	/
c1ccc(-c2cn3nc4c(nc3n2)CCCC4)cc1	-35	-101	16	64*	-92	-80
Cc1ccc(NC2=C(N3CCCCC3)C(=O)c3ccccc3C2=O)cc1	-40	45	-12	-2	7	62
CCCn1c(C)cc(C(=O)CN2C(=O)c3ccccc3S2(=O)=O)c1C	82*	73*	83*	82*	75*	81*
Cc1ccc(OCC(=O)c2cc(C)n(Cc3cccs3)c2C)c([N+](=O)[O-])n1	66*	37	58	35	30	14
CCOC(=O)[C@@]12CCCC=C1N(CCc1ccc(Cl)cc1)C(=O)[C@H]2CC(=O)NCc1cccc2ccccc12	-13	/	/	/	/	/
Nc1nonc1C(=O)NCCNCc1ccccc1OCc1ccccc1F	19	-7	41	-2	-13	11
CC1CCc2nc(N)c(C#N)c(-c3cccnc3)c2C1 (stereo unspecified)	39	63*	21	59*	72*	41

Source: PubChem
